# Most compounds without a hit are left out; they make up all but 12% or so of the library.
# G9a inh – qHTS Assay for Inhibitors of Histone Lysine Methyltransferase G9a. Histone-lysine N-methyltransferase EHMT2 (Homo sapiens), Q96KQ7. G9a H3K9 monomethylation, AlphaScreen, 2 h. Potency, µM (highest dose often 102 µM), inactives show at the top dose activity, negative = inhibition, hits mostly inhibitors. 350,000 tested, 8.8% active. AID 504332, 2011; note: % is set by controls: 0 for no effect and ±100 for the full control effect; nearly all actives have a fitted effect of over 75% in size
#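 Compounds were preincubated with 20 nM G9a for 15 min, after which biotinylated H3K9 peptide (500 nM) and SAM (20 uM) started a 2 h room-temperature reaction. Monomethylated product was quantified by antibody-based AlphaScreen chemiluminescence.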
# BAZ2B inh – qHTS Assay for Inhibitors of BAZ2B; Bromodomain adjacent to zinc finger domain protein 2B (Homo sapiens), Q9UIF8; AlphaScreen BAZ2B-H3K14Ac peptide displacement; Potency, µM (doses to about 114 µM), without a hit: at the top dose activity change, negative = inhibition, actives largely listed as inhibitors; 360,000 tested, 4.4% active; note: % is set by controls: 0 for no effect and ±100 for the full control effect; nearly all actives have a fitted effect of over 60% in size
#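 Inhibition is scored as reduced AlphaScreen emission. The BAZ2B/b-H3(5-23)K14Ac complex (50 nM each) in PBS pH 7.4, 0.01% Tween-20 meets compound (up to 110 uM) for 30 min at RT before bead addition.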
# HP1b chromo inh – HTS for Inhibitors of HP1-beta Chromodomain Interactions with Methylated Histone Tails; Potency, µM (series often up to 114 µM), for inactives: top-dose activity change, negative = inhibition, hits mostly inhibitors; Chromobox protein homolog 1 (Homo sapiens), P83916; AlphaScreen HP1-beta / biotin-H3K9me3 peptide binding; AID 540317, 2011; 390,000 tested, 0.56% active; note: nearly all actives have a fitted effect of over 70% in size
#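 Compound inhibition of the preformed complex between 50 nM HP1-beta and 50 nM biotinylated H3K9me3 peptide was read by AlphaScreen. Buffer was PBS pH 7.4 with 0.01% Tween-20. Incubations ran 30 min at room temperature, with 10 ug/mL donor/acceptor beads.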
# L3MBTL1 inh – qHTS Assay for the Inhibitors of L3MBTL1; Lethal(3)malignant brain tumor-like protein 1 (Homo sapiens), Q9Y468; AlphaScreen L3MBTL1–H3K9me1 peptide binding; Potency, µM (highest dose often 57.1 µM), without a hit: top-dose activity, negative = inhibition, most hits filed as inhibitors; 230,000 tested, 0.66% active; AID 485360, 2010; note: % is set by controls: 0 for no effect and ±100 for the full control effect; nearly all actives have a fitted effect of over 60% in size
#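 Read-out is AlphaScreen signal from streptavidin donor and nickel chelate acceptor beads (10 ug/mL final each) bridging L3MBTL1 (50 nM) and biotinylated K9-monomethylated H3(1-15) peptide (75 nM), after 30 min compound exposure at room temperature.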
# JMJD2A Tudor – qHTS Assay for Inhibitors of JMJD2A-Tudor Domain. AlphaScreen JMJD2A-Tudor / H3K4me3 peptide binding. Potency, µM (highest dose often 114 µM), without a hit: top-dose activity change, negative = inhibition, usual class: inhibitors. Lysine-specific demethylase 4A (Homo sapiens), O75164. AID 504339, 2011. 390,000 tested, 4.4% active; note: % is set by controls: 0 for no effect and ±100 for the full control effect; nearly all actives have a fitted effect of over 50% in size
# Target sequence (O75164 whole entry, looked up, the tested form may be a part): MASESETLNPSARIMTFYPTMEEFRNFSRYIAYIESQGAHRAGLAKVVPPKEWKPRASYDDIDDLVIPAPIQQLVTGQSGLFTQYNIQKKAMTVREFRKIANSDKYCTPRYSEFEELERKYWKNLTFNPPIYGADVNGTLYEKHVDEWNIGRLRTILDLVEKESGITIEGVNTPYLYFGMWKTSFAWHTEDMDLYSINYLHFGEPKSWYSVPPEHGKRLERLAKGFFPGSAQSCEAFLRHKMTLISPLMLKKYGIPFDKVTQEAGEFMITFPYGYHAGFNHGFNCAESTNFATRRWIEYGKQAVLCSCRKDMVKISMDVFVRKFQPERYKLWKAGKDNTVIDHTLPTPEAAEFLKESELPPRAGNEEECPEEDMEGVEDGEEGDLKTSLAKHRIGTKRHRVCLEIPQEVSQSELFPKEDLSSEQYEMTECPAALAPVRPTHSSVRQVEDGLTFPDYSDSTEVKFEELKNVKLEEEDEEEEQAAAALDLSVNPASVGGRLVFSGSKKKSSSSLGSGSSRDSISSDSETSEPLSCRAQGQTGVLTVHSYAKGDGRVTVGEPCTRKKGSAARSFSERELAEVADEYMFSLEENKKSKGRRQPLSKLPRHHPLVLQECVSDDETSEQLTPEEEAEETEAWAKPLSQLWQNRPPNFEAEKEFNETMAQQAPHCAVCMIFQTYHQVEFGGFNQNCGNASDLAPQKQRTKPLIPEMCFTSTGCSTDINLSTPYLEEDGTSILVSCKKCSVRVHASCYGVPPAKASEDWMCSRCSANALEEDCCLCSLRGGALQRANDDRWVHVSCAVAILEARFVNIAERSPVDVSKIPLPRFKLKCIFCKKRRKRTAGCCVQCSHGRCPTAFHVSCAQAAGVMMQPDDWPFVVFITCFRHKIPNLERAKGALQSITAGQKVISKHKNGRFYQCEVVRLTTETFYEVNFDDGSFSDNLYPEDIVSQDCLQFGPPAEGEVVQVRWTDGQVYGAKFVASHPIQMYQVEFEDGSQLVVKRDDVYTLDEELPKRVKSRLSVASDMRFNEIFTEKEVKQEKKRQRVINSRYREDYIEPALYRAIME
# Sfp inh – qHTS Assay for Inhibitors of Bacillus subtilis Sfp phosphopantetheinyl transferase (PPTase). Biochemical Sfp PPTase activity, qHTS. Potency, µM, without a hit: largest response in the series, negative = inhibition, hits mostly inhibitors. 310,000 tested, 3.5% active;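 note: the enzyme is Sfp with the accession as filed and its product quenches rhodamine fluorescence; 0% = enzyme reaction without inhibitor and -100% = no enzyme wells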
#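 Compounds were incubated with enzyme (final 15 nM) for 15 min at room temperature before substrate addition started the reaction. Fluorescence at 525 nm excitation, 598 nm emission was recorded immediately and after 30 minutes.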
# Numbers without * were called inactive; u = inconclusive; x = no result shown; [ ] = another dose, or the depositor's remark. Calls come from the whole dose curve; as a rule, active = well fitted curve in the direction sought with a large enough effect; inconclusive = small, poorly fitted or top-dose-only effect, or another doubt; inactive = no such curve, though single readings can be large; an effect the other way counts as inactive or inconclusive. Potency is the fitted concentration of half-maximal effect.
SMILES,G9a inh,BAZ2B inh,HP1b chromo inh,L3MBTL1 inh,JMJD2A Tudor,Sfp inh
C(=N\Nc1nc(-c2ccccn2)nc2ccccc12)/c1ccccc1,-16.4%,50.1µM*,12.3%,-5.7%,u,-1.8%
Cc1ccc(S(=O)(=O)N2CCCCC2)cc1NC(=O)CNc1ccc(C(F)(F)F)cc1,56.2µM*,6.7%,7.3%,-6.2%,-26.6%,x
Cc1ccc(-n2c([S-])c(C(=O)Nc3ccc(OC(F)F)cc3)[n+]3ccc(C(=O)NCCO)cc23)cc1C,10µM*,-37.4%,10.1%,-3.5%,-10.3%,u
Cc1nnc(NS(=O)(=O)c2ccc(N)cc2)s1,0.1%[59 µM],3.1%,39.5%,5.6%,-9.7%,17.6%
Nc1ccc(S(=O)(=O)Nc2cccc3cccnc23)cc1,x,x,x,x,-12.4%,11.4%
COc1ccc(Cc2nc(-c3cccs3)no2)cc1,113.1%,67.3%,172.6%,7.1%[11.4 µM],119.1%,-5.4%
CCOC(=O)CCNC(C)C1COc2ccccc2O1 (stereo not drawn),2.24µM*,-99.9%,2.4%,-0.5%,2.82µM*,-24.8%
CCn1c(=O)n(CC)c2cc(N3CCCC3)c(NC(=O)c3c(F)cccc3F)cc21,u,u,19.9%,x,7.0%,-2.4%
CCc1ccc(S(=O)(=O)c2nnn3c2nc(NCc2ccccc2)c2cc(Cl)ccc23)cc1,12.7%[59 µM],3.3%,24.0%,x,7.6%,x
CC(=O)Nc1ccc(NC(=O)C(C)OC(=O)C(C)SCC(=O)Nc2ccc(C)cc2)cc1 (stereo not drawn),-29.0%,-3.9%,32.6%,2.7%,-2.1%,x
CSc1nc(-c2ccco2)nn1C(=O)c1ccccc1,u,u,55.1%,1.3%,-6.1%,14.1µM*
CCOC(=O)CN1CC23C=CC(O2)C(C(=O)Nc2ccc(OC)cc2OC)C3C1=O (stereo not drawn),50.1µM*,2.7%,51.2%,-7.6%,-12.9%,-14.9%
CN1CCN(c2ccccc2NC(=O)c2ccc(-c3ccccc3[N+](=O)[O-])o2)CC1,u,u,-30.8%,x,56.2µM*,-14.5%
CC1=C(C(=O)Nc2cc(C(=O)N3CCN(c4cccc(C)c4)C(C)C3)ccc2C)SCCO1 (stereo not drawn),35.5µM*,u,-7.4%,x,u,6.0%
O=C(O)C(O)C(O)(Cc1ccc(O)cc1)C(=O)O (stereo not drawn),x,x,x,x,x,-26.5%
Cn1c(=O)c(C(=O)c2ccccc2)nc2ccccc21,27.6%[59 µM],5.5%,8.3%,-0.5%,-11.2%,2.5%
O=C(NC1(C(F)(F)F)Oc2ccccc2O1)N1CCCC1,6.31µM*,-5.9%,48.3%,5.7%,u,-2.6%
Cc1ccccc1OC(C)C(=O)Nc1ccc(S(=O)(=O)Nc2nccs2)cc1 (stereo not drawn),50.1µM*,-23.5%,14.7%,x,-17.9%,14.7%
COc1cccc2c1C(=N)c1c(O)c3c(c(O)c1C2=O)CC(O)(C(C)=O)CC3OC1CC(N)C(O)C(C)O1 (stereo not drawn),x,x,u,x,39.8µM*,x
CC1CCc2nc(-c3cc4c(ccc5ccccc54)oc3=O)sc2C1 (stereo not drawn),x,x,18.5%[57 µM],x,10.8%[57.1 µM],x
CCCN1CCC(=O)N(C(CSc2ccc(Br)cc2)CC(C)C)CC1 (stereo not drawn),x,x,-22.3%,x,-29.7%,-1.5%
Cc1noc(C)c1C(=O)N1CCC2(CCN(C(=O)Nc3ccccc3)CC2)CC1,-13.4%[12.7 µM],x,x,x,x,3.9%
CC(C)c1ccc(/C=C(\c2nc3ccccc3[nH]2)S(=O)(=O)c2ccccc2)cc1,6.4%[59 µM],-31.3%,-0.2%,-16.7%,-14.1%,20.0%
Cc1ccc(Cl)cc1N1CCN(C(=O)C2CCCN(S(=O)(=O)c3ccc(Br)s3)C2)CC1 (stereo not drawn),-42.8%[59 µM],-23.5%,28.7%,x,-13.0%,x
COc1cc(C2NC(=S)NC(c3ccccc3)=C2C(C)=O)cc(Cl)c1OCC(=O)O (stereo not drawn),x,-4.6%,12.8%,8.6%,-13.9%,89.1µM*
SMILES,G9a inh,BAZ2B inh,HP1b chromo inh,L3MBTL1 inh,JMJD2A Tudor,Sfp inh
COc1cc(Nc2nc3c(S(=O)(=O)c4ccc(C)c(C)c4)nnn3c3ccsc23)cc(OC)c1,1.4%[59 µM],-14.9%,29.9%,x,u,x
CCc1cccc(OCCOCCN2CCCC2)c1,10µM*,79.4µM*,u,x,10µM*,-4.4%
CCC(C)[C@H](NC(=O)NCCC1=CCCCC1)C(=O)OC (stereo partly drawn),u,-2.0%,-0.5%,9.3%,-6.8%,3.4%
COc1cc(C(F)(F)F)c(C(=O)NCc2cccc(Cl)c2)cn1,79.4µM*,4.2%,46.5%,1.0%,10.3%,8.8%
CCC(C)NC(=O)C1CCN(C(=O)c2cc3sccc3n2Cc2ccc(Cl)cc2)CC1 (stereo not drawn),-3.1%[59 µM],-1.2%,49.4%,x,7.6%,x
O=[N+]([O-])c1ccc(CNc2cccc(Cl)c2)s1,44.7µM*,u,-10.7%,-10.7%,u,-2.0%
CN1c2cccc3cccc(c23)N(C)C1c1cccs1,15.8µM*,u,u,-22.2%,-25.0%,-12.4%
COC(=O)c1ccc(NC(=O)Nc2ccc3c(c2)nc(C)n3C)cc1,-1.6%,-0.4%,28.1%,-2.0%,-4.1%,-5.5%
O=C(N/N=C/C=C/c1ccco1)c1ccccc1Cl,u,-30.8%,-17.8%,x,-20.0%,39.8µM*
Fc1ccc2[nH]c3c(NCc4ccco4)ncnc3c2c1,x,x,-19.6%,x,-32.6%,x
COc1ccc(Nc2ccc3c(c2)=NC2(CCCCC2)[N+]=3[O-])cc1,u,39.8µM*,u,u,22.4µM*,-19.7%
COc1cc(CN2CCNC(=O)C2CC(=O)NCCCC2CCCC2)cc(OC)c1 (stereo not drawn),70.8µM*,-22.0%,20.6%,x,-25.8%,4.4%
CCC(=O)Nc1c(C)c(CC)nc2ccccc12,-4.9%[12.7 µM],-4.6%,35.5%,2.3%,-9.6%,6.9%
CCCCCCCCS(=O)C1CCS(=O)(=O)C1 (stereo not drawn),39.8µM*,1.5%,45.7%,4.3%,11.3%,11.7%
Cc1cccc(-c2nc(N3CCN(c4ccc(F)cc4)CC3)c3ccccc3n2)c1,5.8%[59 µM],1.3%,31.3%,x,-7.8%,x
CCOC(=O)Nc1sc(C)c(C)c1C(N)=O,39.8µM*,10.8%,31.9%,-5.6%,0.7%,-13.1%
Cc1cc(OCC(=O)N2CCCC2)ccc1Cl,-6.4%[59 µM],5.3%,69.2%,2.4%,-2.3%[57.1 µM],-4.5%
CCn1c(SCC(=O)O)nc2sc3c(c2c1=O)CCC3,44.7µM*,56.2µM*,-1.5%,x,u,26.3%
CCCC(=O)NCC(c1ccc2c(c1)OCO2)N1CCN(c2ccc(F)cc2)CC1 (stereo not drawn),7.0%[59 µM],-9.2%,4.2%[57 µM],x,-23.9%,x

# Compound activity deposited in PubChem BioAssay by National Center for Advancing Translational Sciences (NCATS).
